Laboratory results as given in PubChem BioAssay AID1159506 (National Center for Advancing Translational Sciences (NCATS), 2015).
The full ranking holds about 59,000 sequences; the median of the read-out is about -0.00055, and the lowest 2% start at about -2. This is one part of a sample in which the lowest values are shown more often than they occur.

Experiment: Identification of proteins required for the processing of the EWS-FLI1 nascent transcript;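 further: robust z of luciferase light less the median z of siRNAs with the same seed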
Settings: TC32 Ewing sarcoma NR0B1-luc vs CMV-luc (EWS-FLI1 target promoter against control promoter), 48 h; screened at 20 nM (by protocol)
Outline: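 Three siRNAs per gene, each in a separate well at 20 nM, were transfected into TC32 cells bearing either reporter construct. Luminescence was measured two days on, and per-gene comparison relied on seed-corrected Z values.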
Sequence UGCCUGGAGAGAGUGUACG against PGLYRP1 has a seed-corrected z-score of -0.292. AAAAUAUAGAUAUCUAUGC against GADD45B gave a seed-corrected z-score of 1.35. Sequence AAUGGAACAACAGCGGUCC against ZNF217 has a seed-corrected z-score of -0.315. In the case of UUAGAUCUUGAAAGAGUUC against ETV1, the seed-corrected z-score is reported as -0.0727. For AAAGCCAGGAGUUCCGCUG against GNG8, the seed-corrected z-score was -0.7. AAGAGAUCCAGCUUCCUGC against SPEG gave a seed-corrected z-score of -0.187. UUCCUUCCAGGACAUGAGC against MIR503HG gave a seed-corrected z-score of -2.21. UGUGUCCCUCCCAAUCUCC against GGT2 gave a seed-corrected z-score of 0.0675. Sequence UUAGGUUCAACAUCCACAA against SNRPD1 has a seed-corrected z-score of -2.57. Work on UACGUUUGCUUUGCGCUCG against NR0B1 yielded a seed-corrected z-score of -0.672. In the case of AAAUGGAAAUUCUCGAUGU against HTN1, the seed-corrected z-score is reported as 0.36. For “UACUUAACCGGGAAGCUAC against NUMB”, the seed-corrected z-score was -0.172. Sequence UAGUGGAUGUCAAACGAGG against CTSD has a seed-corrected z-score of 0.501. UACAUCUAAUUCACAGUUC against F9 showed a seed-corrected z-score of 0.676. In the case of UAAGCAUCCAGUAGGCAGG against XBP1, the seed-corrected z-score is reported as -3.08. Sequence AUAGGACUGACAGUGUUCA against STAC3 has a seed-corrected z-score of 1.13. UUUGCAGGUAGAAUUAAGG against B3GALT5-AS1 showed a seed-corrected z-score of -2.65. With AAACAGAAGAGGGAGUGGG against LINC01567 the seed-corrected z-score was -2.3. UUCUGGUUAGUCAUAUUGG against HDAC1 gave a seed-corrected z-score of -0.41. For UGCAGAUGCGGAAAGCUGC against LOC388692, the seed-corrected z-score was 0.336. For UUUGAUACCUCCUUUACCC against HELB, the seed-corrected z-score was 0.388. Work on AUAGGGAUCUGAAAGUCCG against SYT4 yielded a seed-corrected z-score of 0.582. AUCUGCUUAAUCUUUACAC against OR51F2 showed a seed-corrected z-score of -2.93. UUCUUGAAAUCCAACCACC against ACSM6 gave a seed-corrected z-score of 0.592. Sequence UUCUUCUUAGAUUUAUGCC against RPL3 has a seed-corrected z-score of -2.09. Work on AUUGUUCCCAUAGAGUUCC against BCL2L1 yielded a seed-corrected z-score of 3.29. Sequence UCUCUGCUAACGAUAACUC against PIWIL1 has a seed-corrected z-score of -0.0232. For UCUGUUAGCAGCUGGUUUG against SH3D19, the seed-corrected z-score was -2.01. In the case of AGAUUUAUAAUAAUCCCAC against C11orf72, the seed-corrected z-score is reported as 0.747. For AUGUGGACAGCGUAGCUCC against FUT4, the seed-corrected z-score was -0.421. In the case of UAUCGAACCAACCAGCAUC against MFSD4A, the seed-corrected z-score is reported as 1.1. Work on UCUAGGGUCACUGUGACGG against RGS9BP yielded a seed-corrected z-score of -0.834. For UAUUCUACCUCGUACCUCC against TBC1D22B, the seed-corrected z-score was -0.239. UUGAAUAGGAAGAGUAUCC against OMA1 gave a seed-corrected z-score of 1.31. With UUGUUUGCAGGAAGGGAGG against LOC643770 the seed-corrected z-score was -0.34. Sequence UAAGGUGUGAACUAUAAGG against ZNF267 has a seed-corrected z-score of -0.0939. In the case of UACGUUUUCAGAGUAUCAC against PDCD10, the seed-corrected z-score is reported as 0.491. Work on UGAUGUUCAGCAUCUUCUC against UBTF yielded a seed-corrected z-score of -0.484. UGUAGGAUCUGUCUCCAGG against LOC728587 gave a seed-corrected z-score of -0.669. UUCGCUUCCAGUUCACCUC against MBOAT1 showed a seed-corrected z-score of 0.704. UGUUGAGUAAGGAGGGACC against HSPB8 gave a seed-corrected z-score of -0.073. ACAGUUUCGAAGGCGAAUG against ABCB9 gave a seed-corrected z-score of -1.83. UUCGACUUGGUUGCAAUGG against PPBP gave a seed-corrected z-score of 0.68. CAAGUGGAUCGAGCUUGCG against RPL29P12 gave a seed-corrected z-score of 0.225. UAUUAGGAGAUAUGAAGUG against PSMB7 showed a seed-corrected z-score of 0.622. UUCUGGAGCAGACCUGUCC against DKK4 showed a seed-corrected z-score of 0.057. UAAGCAGCUUGUAUUGCUC against KIAA0513 gave a seed-corrected z-score of 0.461. In the case of AAUGAUAUCUGUGAUCGCC against RABGEF1, the seed-corrected z-score is reported as -0.242. In the case of AAACUGCUUCCGGACAUUG against ACAD8, the seed-corrected z-score is reported as -1.71. Work on UUCGGUUCAAGUUUAGCAG against TM9SF2 yielded a seed-corrected z-score of -0.205. Work on ACAGUUGCCCUUGUCCUGG against LOC440292 yielded a seed-corrected z-score of -3.34. AACUGGUUCAUCAGUGUCC against WDR89 showed a seed-corrected z-score of -2. UCAGCAAAAACAUCUCACU against OR4Q3 gave a seed-corrected z-score of 0.873. With UUCGGUUCAUGACAAAUAC against SLC35F5 the seed-corrected z-score was 0.354. With UACUUGAGCACGUCGAUGA against C19orf68 the seed-corrected z-score was -0.256. In the case of UAGUCGAACACCAAGAGGG against CDH3, the seed-corrected z-score is reported as -0.271. In the case of UAUGCACAAAGUUUGUGGG against CDC42SE2, the seed-corrected z-score is reported as -0.65. UAGAAUAAAAUACCGAAUG against SNRPD1 showed a seed-corrected z-score of -1.88. Sequence UAGAGUGCUAAGGACAGGG against GFI1B has a seed-corrected z-score of 0.226. In the case of UCACGUUUAUUCUGAAUCC against NDC1, the seed-corrected z-score is reported as -1.1. Work on AAGUCUACAAGUGAUCUCU against ATP6V0E2-AS1 yielded a seed-corrected z-score of -2.23. In the case of UCUUUUAACGACCUCCUGC against SLC35D3, the seed-corrected z-score is reported as 0.495. In the case of UCUCUUAUGCAGCUUGUGG against SPTBN4, the seed-corrected z-score is reported as 0.43. For UUAUGGUCUUGAGGUAAGG against RNF6, the seed-corrected z-score was 0.418. With UACUGAGUAGUAGUUGGGC against DISP3 the seed-corrected z-score was -2.25. In the case of UUUUGGACCGCUGCACCUG against CBY3, the seed-corrected z-score is reported as 0.744. UUUAGUUCACCCUGAAUCG against NUP54 showed a seed-corrected z-score of -0.0579. UUUCGAUUUAAAAGAGCCC against RALGPS1 gave a seed-corrected z-score of 1.28. UGAUCUCCAAUCACAUGCC against ARFGEF2 showed a seed-corrected z-score of -0.117. With AGUCAUUUAAACUUGAUCC against TMSB4X the seed-corrected z-score was 0.898. UAAGUAACCCAAGUAUUGC against C2orf69 gave a seed-corrected z-score of 0.361. Work on UACACUUGAGUUGACGACC against LOC642335 yielded a seed-corrected z-score of 0.105. UCAGGUAUCUGAGAAUCUC against APOBEC3B gave a seed-corrected z-score of -0.83. Sequence UAGUUGAGAAGGUCGAAGU against SF3B5 has a seed-corrected z-score of -2.5. With UGAAUAAUGAAGUAUCCUG against AMPH the seed-corrected z-score was -0.174. UGUCAUUUUUCUUCGGUUC against PWP2 gave a seed-corrected z-score of 0.885. With UCUGCUACUCCAUUGAUCU against TRMT12 the seed-corrected z-score was -1.63. For UUUUAUUCUUUCGCUUUUU against MEAF6, the seed-corrected z-score was -1.39. Sequence AGAAUUCUGAGGGCGGAGC against UCN2 has a seed-corrected z-score of -0.561. Work on AUUUCUUUCAUAGUCACCG against RASL11B yielded a seed-corrected z-score of -0.122. Work on UCAGGUGCUCCAAGUACUG against TMEM201 yielded a seed-corrected z-score of -2.21. Sequence UAAGUUGACAGGCUGUCCA against NXPH3 has a seed-corrected z-score of -2.06. Sequence UCUCUUGAUGUGGACACUC against ITGAD has a seed-corrected z-score of -0.0619. With UACUGAGGACCUUUCGUUC against SPATA21 the seed-corrected z-score was -0.926. For UAAGAACCCACAGUAUUGA against FBLN2, the seed-corrected z-score was 0.31. Sequence UUUGAUUUCAGCAUCUUCC against TSKS has a seed-corrected z-score of -3.12. For UUCUUUUUGUCCAAACUCU against SLC25A25, the seed-corrected z-score was -0.247. Work on UAAGUGGAAAUCCUCGGGC against WBP2NL yielded a seed-corrected z-score of 1.46. For AAGAGCAGUAUAGCCCUUG against FAM219B, the seed-corrected z-score was -2.73. Sequence UAUGUCUUCACGCAGCCGC against PI4KAP2 has a seed-corrected z-score of -1.12. With AGACUGUAAAAGAUCUGUG against CCDC106 the seed-corrected z-score was -0.709. AUUGGUAUCCUAACUAUUC against EFHD1 showed a seed-corrected z-score of 0.876. AUCUUUAUCAUUGGGCAGG against SCAF1 gave a seed-corrected z-score of -0.941. Sequence UCCUCCUUGUCCAUGAUGC against CDC42EP4 has a seed-corrected z-score of 0.732. For UCCUUGCAAAUCUCCGACC against LTBP3, the seed-corrected z-score was -1.01. With AUAAAUGGUGGUUUAAGGU against METTL2B the seed-corrected z-score was -0.343. For UUCAUAUACAGCACAAUAC against CD58, the seed-corrected z-score was 1.5. Work on UUCAGGAUCGCGGUUAUCA against OR4X2 yielded a seed-corrected z-score of 0.269. AUUGAGGUAGGAGCCGUCG against FGFRL1 gave a seed-corrected z-score of -2.32. UCUCUAACUUCGACCCUCU against C19orf68 gave a seed-corrected z-score of 0.527. UACGAGGAUGUUGUAUUCC against N4BP1 showed a seed-corrected z-score of -0.092. Sequence UACAGCUAAACUGUACAGC against ORC6 has a seed-corrected z-score of -2.09. In the case of AAUGCGACGAGACAAGAUG against WASF2, the seed-corrected z-score is reported as 0.812. Work on UGAGAUAUGCGACAGAUGG against ACOX2 yielded a seed-corrected z-score of -0.67. For UGAAGGUUCAGAGUGCAAC against ISG20L2, the seed-corrected z-score was -0.949. Work on UUUGGGAAAGUAGCUAUCA against LINC01124 yielded a seed-corrected z-score of -2.24. UCUAAUACAAGGUUCAUAU against SNRPEP2 showed a seed-corrected z-score of -2.56. AAAACACGUCGAAAUCUCC against RPL39 gave a seed-corrected z-score of 0.834. AAAGUUGCUGGUGUGCUCC against NUTM1 gave a seed-corrected z-score of -1.38. AUUCCUGACAUUCACAUGC against ZNF439 gave a seed-corrected z-score of 0.169. With UUUAUCCUCAAAACUCUCC against C6orf10 the seed-corrected z-score was 0.952. UUCAUAACUCUGUUGUGCC against FNBP1L gave a seed-corrected z-score of 0.0737. UUGAGGGCAGAAGUACACU against FAM231D gave a seed-corrected z-score of -0.76. For UACUUGUGAUCAUCUAGAC against PSMD1, the seed-corrected z-score was -2.21. With UAGGUUAUGAAAUUAAUCA against MAP6D1 the seed-corrected z-score was -2.45. Work on AGGAAUACAAGUCAUAUGC against TFB2M yielded a seed-corrected z-score of 0.916. For UGUUGUAGCAGAAUGAGGA against ARC, the seed-corrected z-score was -3.81. In the case of UUAAUGAUAAACACGUCUU against LMX1A, the seed-corrected z-score is reported as -0.388. UAGCUAUUACCUUACAUUG against HRG showed a seed-corrected z-score of 0.409. For AUCCGUACGCCUCCGAUUC against PCSK4, the seed-corrected z-score was -0.594. For UCUCGAUUGAGGGUGGUUG against FLRT3, the seed-corrected z-score was 0.383. For GUGUGCAUCAGAUGCUCUG against NUTM2F, the seed-corrected z-score was 1.15. Work on UAAUCUCCUUCUUUAGGUC against CNOT3 yielded a seed-corrected z-score of 1.42. UUAGAAAUGCAAAUAAACU against TMSB15A gave a seed-corrected z-score of 0.478. UAUCCUGUAAGUUGUGGGC against TEX28 gave a seed-corrected z-score of 1.15. For UAAUUGUGACACUUGUUCC against TSLP, the seed-corrected z-score was -1.67. For AUCCAUCAAAGCGAUAUUC against GBE1, the seed-corrected z-score was -1.06. UAAGAUAUCUGACCACUAG against ZNF620 showed a seed-corrected z-score of 0.641. For UAGAGGCUCAUCAUAGAUG against GPATCH3, the seed-corrected z-score was -0.0793. Sequence UUAGCAUUAAAACAGGUAG against GC has a seed-corrected z-score of -0.347. In the case of AAAGUUGAGGGUAGCACUC against AP5B1, the seed-corrected z-score is reported as 0.334. For UUUUAUAGAGGGAUAUUCG against NPC2, the seed-corrected z-score was 1.05.
